# Shown are actives, neighbours in structure and some others; about 7.5% of the full set was active somewhere.
# NPC1 prom act – activators of NPC1 promoter; 2.4% of 320,000 active; Potency, µM (highest dose often 9.22 µM), without a hit: at the highest dose activation, hits mostly activators; AID 485313; Huh7 NPC1 promoter luciferase reporter, 24 h; also: % of control where 0% means no effect; nearly all actives have a fitted effect of over 60% in size
#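 Stable NPC1-promoter luciferase Huh7 line; cpd (DMSO) 24 h, 37 °C, 5% CO2; Amplite luciferase reagent 10 min RT; luminescence readout. qHTS format.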
# FLuc counter – counter-screen for miR-21 project: firefly luciferase inhibitors or activators; P08659; purified FLuc, Km substrates, luminescence inhibition; Potency, µM (doses to about 57.5 µM), inactives show at the highest dose activity change, negative = inhibition, hits mostly inhibitors; 6.9% of 360,000 active; AID 588342;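 also: plate controls were vehicle for no effect and reference inhibitor for full effect; nearly all actives have a fitted effect of over 55% in size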
# Target sequence (P08659 whole entry, looked up): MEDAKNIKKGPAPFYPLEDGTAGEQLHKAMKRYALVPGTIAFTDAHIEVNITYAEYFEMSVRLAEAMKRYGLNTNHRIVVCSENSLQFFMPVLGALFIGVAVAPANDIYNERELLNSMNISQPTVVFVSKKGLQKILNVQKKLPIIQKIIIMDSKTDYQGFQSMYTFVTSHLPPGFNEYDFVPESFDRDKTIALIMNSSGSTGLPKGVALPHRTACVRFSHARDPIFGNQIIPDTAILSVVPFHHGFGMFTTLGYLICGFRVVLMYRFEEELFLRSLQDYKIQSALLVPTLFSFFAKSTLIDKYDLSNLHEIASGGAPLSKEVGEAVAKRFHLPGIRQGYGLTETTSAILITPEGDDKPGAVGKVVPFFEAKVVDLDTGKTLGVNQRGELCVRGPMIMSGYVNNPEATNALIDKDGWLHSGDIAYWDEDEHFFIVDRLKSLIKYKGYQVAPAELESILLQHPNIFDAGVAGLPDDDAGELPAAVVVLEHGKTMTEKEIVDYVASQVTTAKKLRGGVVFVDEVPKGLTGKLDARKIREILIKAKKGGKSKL
#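 Biochemical qHTS of compounds, final roughly 60 µM downward over six points, against 10 nM purified firefly luciferase using Km concentrations of substrates (10 uM D-luciferin, 10 uM ATP) in Tris acetate pH 7.5 buffer; luminescence output.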
# SMN2 splice up – enhancers of SMN2 splice variant expression | Potency, µM (series often up to 46.1 µM), for the others: at the highest dose activity change, positive = activation, most hits filed as activators | HEK293 SMN2-luciferase splicing reporter, luminescence, 30-36 h | 2.8% of 210,000 active | AID 1458; also: % of control where 0% means no effect; nearly all actives have a fitted effect of over 55% in size
#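 HEK293 cells carry an SMN2 minigene-luciferase reporter in which exon 7 inclusion puts luciferase in frame. Cells were seeded at 2000 cells/well, attached for 10-12 hours, then exposed to compounds for 30-36 hours at 37C before ONE-Glo luminescence.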
# Rab9 prom act – Rab9 promoter activation. Huh7 Rab9 promoter-luciferase reporter, luminescence, 24 h. Potency, µM (doses to about 9.22 µM), for inactives: at the top dose activation, negative = inhibition, usual class: activators. 2.8% of 320,000 active. AID 485297; also: % of control where 0% means no effect; nearly all actives have a fitted effect of over 60% in size
#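 Stable Rab9-luc Huh7, 1500 cells/well, 2 h settle; cmpd in DMSO, 24 h, 37 °C/5% CO2; luciferase reagent 10 min RT; luminescence.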
# ELG1 genotox – inducers of genotoxicity in HEK293T ELG1-luciferase cells | 1.3% of 330,000 active | Potency, µM (top dose mostly 46 µM), for inactives: at the top dose activity change, positive = activation, most hits filed as activators | HEK293T ELG1-luciferase reporter, luminescence, 16 h | AID 504466; also: % of control where 0% means no effect; nearly all actives have a fitted effect of over 60% in size
#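 Step 1: seed 2,000 HEK293T ELG1-luciferase cells per well. Step 2: add compound or DMSO, incubate 16 hr at 37 °C. Step 3: ONE-Glo, 30 min at room temperature, read luminescence.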
# Luc counter – blocks Kinase-Glo luciferase, a counter-screen artifact; Q27757; Kinase-Glo luciferase, ATP luminescence, 8 min; Potency, µM (highest dose often 38.3 µM), without a hit: top-dose activity change, negative = inhibition, usual class: inhibitors; 0.28% of 200,000 active; also: % is scaled to controls: 0 for no effect and ±100 for the full control effect; nearly all actives have a fitted effect of over 60% in size
#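 Luminescence was the read-out, taken after 8-minute incubation at ambient temperature. Luciferase turned over luciferin with 10 uM ATP in imidazole pH 7.2 buffer containing KCl, MgCl2, Tween 20 and BSA.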
# An asterisk follows results filed as active; ? = inconclusive; . = no result given; [ ] = remark or other dose. Calls follow the shape of the dose curve; as a rule, active = well fitted curve in the direction sought with a large enough effect; inconclusive = small, poorly fitted or top-dose-only effect, or another doubt; inactive = no such curve, though single readings can be large; an effect the other way counts as inactive or inconclusive. Potency is read from the fitted curve at half-maximal effect.
SMILES,NPC1 prom act,FLuc counter,SMN2 splice up,Rab9 prom act,ELG1 genotox,Luc counter
O=C(Nc1cccnc1)c1cc(-c2cccc(Cl)c2)on1,-3%,-16%,18%,2%,2%,.
Cc1cc(C)n(C(=O)CNC(=O)c2ccc(Cl)cc2Cl)n1,2%,6.7µM*,.,1%,2%,.
O=C(Nc1nnc(-c2ccco2)s1)c1ccccc1,0.79µM*,3µM*,2µM*,0.4µM*,1.2µM*,-7%
COc1ccc(C(=O)N2CCN(c3ncnc4c(-c5ccccc5)nsc34)CC2)cc1,-4%,-1%,-87%,-6%,-3%,5%
O=[N+]([O-])c1ccc(O)c(/C=N/Nc2ccccn2)c1,-15%,4%,-86%,-25%,14%,-1%
COc1cc(/C=N/NC(=O)COc2ccc(C)cc2)ccc1OC(=O)c1cccs1,-2%,11µM*,-15%[1.84 µM],2%,11%,-3%
CC(=O)Nc1nc(-c2cc([N+](=O)[O-])cs2)cs1,1%,0%,14%,14%,-4%,0%
CC(=O)Oc1cccc(NC(=O)c2ccc3c(c2)C(=O)N(CC(C)C)C3=O)c1,1%,11µM*,.,-5%,?,.
Nc1c(Cl)ncnc1N/N=C/c1ccncc1,-3%,0%,.,-6%,-1%,.
Cc1cc(C)nc(Nc2cccc3ccccc23)n1,5%,-4%,.,-2%,0%,.
Clc1nc(CN2CCCCC2)nc2sc3c(c12)CCC3,-5%,?,-3%,0%,4%,0%
O=C(N/N=C/C(Cl)=C\c1ccccc1)c1cnccn1,21%,11µM*,13%,22%,?,-6%
CCn1c(C)nc2cc(C(=O)NN=Cc3ccccc3OC(F)F)ccc21,.,.,.,.,15%,.
Oc1c(C=Nc2ccccc2)sc(=S)n1Cc1ccccc1,-5%,?,-5%,1%,3%,0%
Cc1nn(-c2ccccc2)nc1CNC(=O)C1CCC1,1%,-3%,.,0%,5%,.
O=c1oc2ccccc2cc1-c1cn2cccnc2n1,1µM*,4.3µM*,4.5µM*,0.56µM*,?,?
O=C(c1ccccc1)c1c[nH]c2cc3c(cc2c1=O)OCCO3,22%,?,22µM*,?,16%,-1%
COc1ccc(C2CC2/C(=N/OC(=O)c2cccs2)c2ccccc2)cc1 (stereo unspecified),?,12µM*,?,?,?,-2%
C=C(C)CNC(=S)Nc1cccc(S(=O)(=O)NC2=NCCC2)c1,0%,-1%,-9%,1%,2%,4%
CCOc1ccccc1Nc1nc(-c2sc(NC(=O)c3ccco3)nc2C)cs1,-7%,-13%,-38%,3%,-10%,-5%
CC(=O)c1cnc2c(-c3ccc(Cl)cc3)c(C)nn2c1C,0%,-4%,-11%,2%,8%,0%
Cc1cc(NC(=O)c2ccc(Cl)cc2)no1,?,7.6µM*,11µM*,3.2µM*,8.2µM*,-2%
N#Cc1c(/N=C/c2cc3ccccc3s2)sc2c1CCC2,1.4µM*,?,10µM*,1.4µM*,?,-2%
COc1cccc(CCNC(=O)c2ccc(Cn3c(SCc4ccccc4)nc4cccnc43)cc2)c1,.,9.5µM*,-17%,.,.,.
Oc1ccc(Cl)cc1N=Cc1sc2ccccc2c1Cl,2%,-17%,-17%,1%,29%,-1%
SMILES,NPC1 prom act,FLuc counter,SMN2 splice up,Rab9 prom act,ELG1 genotox,Luc counter
O=C(Nc1ccc(C(=O)Oc2ccccc2)c(O)c1)c1ccccc1,11%,?,-16%,28%,1%,-4%
O=C(NCCSc1ccccc1)c1cncc(Br)c1,?,21µM*,?,?,15µM*,1%
CC(=O)Nc1ccc(-c2csc(Nc3ccc(S(N)(=O)=O)cc3)n2)cc1,-12%,-3%,7%,-4%,5%,0%
CC(C)CN(CC(C)C)C(=O)CCCC(=O)N(CC(C)C)CC(C)C,-1%,-1%,-4%,-3%,-6%,-2%
Cc1ccc(NC(=O)c2nc3nccc(C)n3n2)c(C)c1,?,?,11µM*,?,?,-5%
CCOc1cccc(-c2nc3cc(C)ccc3o2)c1,13%,0.95µM*,13µM*,?,?,-13%
CCN(CC)CCNC(=O)c1ccc(NC(=O)c2cn(-c3ccccc3)nc2-c2cccs2)cc1,1%,8.5µM*,-113%,-2%,-11%,-21%
O=C(c1ccco1)N1C(=O)c2cccc3cccc1c23,-4%,-1%,10µM*,-1%,0%,1%
Cc1ccc(C(=O)N(C)c2ccc(OCC(=O)N3c4ccc(C)cc4C4CN(C)CCC43)cc2)cc1 (stereo unspecified),27%,3µM*,11µM*,?,?,0%
CCC(C(=O)OC(C)C(=O)Nc1ccc(Cl)cn1)c1ccccc1 (stereo unspecified),1%,2%,.,2%,-9%,.
O=C(N/N=C/C(Cl)=C/c1ccccc1)c1cnccn1,17%,12µM*,14%,21%,17%,-6%
COc1ccc(NC(=O)CCn2nc(-c3ccccc3OC)c3c(C)cc(C)nc32)cc1,.,-19%,3%,.,.,.
Cc1cc(NC(=O)CSc2nc(-c3ccccc3)c(C#N)c(=O)[nH]2)no1,1%,-2%,-16%,6%,-3%,4%
CCc1ccccc1NC(=O)COc1ccc2c(c1)OCO2,0%,-19%,1%,21%,6%,0%
Cc1nc2nc(NCc3ccc(Br)cc3)[nH]n2c(=O)c1Cc1ccccc1,.,?,13%,.,.,.
COc1ccc(-n2c(C)cc(/C=C3\SC(=S)N(Cc4ccco4)C3=O)c2C)cc1,18%,?,1%[1.84 µM],?,3%,-3%
CCc1ccc(NC(=O)CSc2nc(-c3ccccc3)c(C#N)c(=O)[nH]2)cc1,.,11µM*,.,.,.,.
Cc1cc(C)cc(OCC(=O)Nc2cccc(-c3nc4ccccc4[nH]3)c2)c1,.,11µM*,17%,.,.,.
COc1ccc2nc(/N=C/c3cccc(OC)c3O)sc2c1,26%,0.95µM*,.,?,?,.

# Screens: PubChem, National Center for Advancing Translational Sciences (NCATS)
